Screening data as filed in PubChem BioAssay.
ssDAF-12 act: activators of S. stercoralis DAF-12 nuclear receptor. HEK293 ssDAF-12/GRIP1 lit1-tk-luc reporter, luminescence; % of 3 µM dafachronic acid response. activation, % at 6.8 µM. 370,000 tested, 1% active. AID 652126;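 active means activation above the mean over all tested compounds plus 3 SD, cut at about 0.9% in these data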;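 further: 0% = DMSO-only wells and 100% = 3 µM delta7-dafachronic acid wells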
SMARCA2 activ: SMARCA2 function activation, primary screen. MG213 cells, MMTV-luciferase reporter, dexamethasone, overnight. activation, % at 9.1 µM. 370,000 tested, 1% active. AID 652017; in the data active means activation above about 7.8%;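 further: 0% = vehicle wells and 100% = reference activator wells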
hcDAF12 agonist: H. contortus DAF-12 activation, primary screen; HEK293 hcDAF-12 lit1-tk-luc reporter, luminescence; 0% DMSO, 100% Δ7-dafachronic acid; activation, % at 6.8 µM; 370,000 tested, 1.4% active; AID 652067;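 active means activation above the mean of all tested compounds plus 3 SD, cut at about 5.5% in these data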;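 further: 100% = response to 3 µM Δ7-dafachronic acid high control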
hgDAF-12 ag: agonists of H. glycines DAF-12 nuclear receptor. HEK293 GAL4-hgDAF12 UAS-luciferase reporter, agonist luminescence; normalized to butyrate control. activation, % at 6.8 µM. 370,000 tested, 1.8% active;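 active means activation above a cutoff set at the mean of all screened compounds plus 3 SD, cut at about 10% in these data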;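 further: 0% = DMSO wells and 100% = sodium butyrate wells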
DAX1 StAR inh: inhibitors of DAX1 repression of SF-1 activated StAR promoter; HEK293T StAR-luciferase reporter, SF-1/DAX-1 repression relief; inhibition, % at 6.8 µM; 370,000 tested, 1.1% active; AID 652010;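 active means inhibition above the mean over all tested compounds plus 3 SD, cut at about 3.6% in these data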;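 further: 0% = DAX-1 cells with DMSO and 100% = cells lacking DAX-1 with DMSO; higher inhibition means more luminescence from relief of DAX-1 repression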
Starred values were filed as active, the others as inactive; . = no result shown. The list is not random: actives were taken first. Their share in the collection is about 4.2%.

SMILES	ssDAF-12 act	SMARCA2 activ	hcDAF12 agonist	hgDAF-12 ag	DAX1 StAR inh
CCN(CC)C(=O)CC[C@@H]1CC[C@]2(CCCN(Cc3ccc(Br)cc3)C2)O1	-1	-1	-3	-2	0
CCCc1nnc2c(N(C)S(=O)(=O)c3ccccc3)nc3ccccc3n12	-1	-4	0	-1	0
COc1cc(/C=N/NS(=O)(=O)c2ccc3ccccc3c2)ccc1OCCN1CCOCC1	-1	10*	0	-1	0
COc1ccc2c(c1)C1=NN(/C(C)=C\C(C)=O)C(c3ccccc3)C1CC2 (stereo not drawn)	0	5	3	2	-1
COC(=O)[C@]12C[C@H](CC(=O)NCC34CC5CC(CC(C5)C3)C4)C(=O)N(CCc3ccc(OC)c(OC)c3)C1=C[C@H](COCc1ccccc1)O[C@@H]2C	-1	-3	-4	1	-1
O=C(Nc1cccnc1)c1ccc([N+](=O)[O-])o1	-1	7.8*	1	-3	-1
Cc1cc2nc3ccc(N(C)C)cc3nc2cc1N	1.1*	7	6.3*	9	4.4*
CCOC(=O)c1c(C)[nH]c(C(=O)OCCOc2ccccc2C)c1C	0	3	4	11*	3
CC(=O)CC[C@H]1CC[C@]2(CCCN(C(=O)C(C)(C)C)C2)O1	2.2*	-3	0	-1	0
CCn1c(=O)c(C(=O)Nc2ccccc2F)c(O)c2ccccc21	0	-1	6.2*	5	1
O=C(NCCCN1CCc2ccccc2C1)C1CCN(S(=O)(=O)N2CCCC2)CC1	0	-3	5.8*	1	0
C[C@H]1[C@H](NC(=O)c2ccc(C(C)(C)C)cc2)CC[C@@]23CCCN2C(=O)CCC[C@@H]13	-2	.	-3	-2	.
CCOC(=O)c1c(C)[nH]c(C2=NNC(=Nc3ccccc3OC)SC2)c1C	0	-1	6.0*	3	1
CCNC(=O)C[C@H]1CC[C@H]2[C@@H](COc3ccc(NC(=O)Nc4ccccc4)cc3C(=O)N2C)O1	-1	-2	2	-3	2
Nc1nnc(Cc2c[nH]c3ccccc23)s1	1	-1	5.7*	3	-1
CC(C)c1onc(C(=O)N2CCOCC2)c1[N+](=O)[O-]	-1	-1	-2	-1	0
COc1ccc(/C=N/NC(=O)c2[nH]ncc2Br)c(OC)c1	0	4	1	11*	1
CCN(C[C@@H]1[C@@H](c2ccccc2)[C@H](CO)N1S(C)(=O)=O)C(=O)C1CCC1	-1	-3	1	5	1
CCOC(=O)c1sc2nc(OCc3cccnc3)cc(C)c2c1N	-1	1	-2	5	0
COc1cc(C=O)ccc1OCCCOc1ccccc1[N+](=O)[O-]	1.0*	-2	1	6	0
COc1ccc(NC(=O)CSc2nnc(-c3ccc(F)cc3)o2)cn1	0	-1	1	9	4.0*
C/C(=C\C(=O)Nc1nccs1)c1ccccc1	0	2	3	12*	2
Clc1ccc(SCc2cn3ccsc3n2)cc1	-1	1	1	11*	1
Cc1noc(C)c1COc1ccc(C(=O)Nc2ncccc2O)cc1	-1	-2	-1	11*	3
CN(C)c1oc(-c2ccccc2Cl)nc1S(=O)(=O)c1ccccc1	-1	-4	1	-1	0
SMILES	ssDAF-12 act	SMARCA2 activ	hcDAF12 agonist	hgDAF-12 ag	DAX1 StAR inh
Cc1cc(Br)cn2c(Cc3ccccc3C(F)(F)F)c(-c3ccco3)nc12	-1	0	-1	-2	-1
COc1ccc(C(=O)Nc2ccc3ccccc3c2)cc1	1	4	5.8*	10	3
Oc1ccccc1-c1nnc(SCCN2CCOCC2)n1Cc1ccccc1	1.1*	-8	6.9*	0	0
C#CCN1C(=O)[C@]2(OCCC=C[C@H]2C)c2ccccc21	-1	0	1	1	2
CC(C)c1ccc(Nc2nnc(SCC(=O)NCC3CCCO3)s2)cc1 (stereo not drawn)	-1	1	0	12*	1
Cc1cccc(NC(=S)NNC(=O)c2csc3c2CCCC3)c1	0	4	2	11*	1
Fc1cccc(/C=N/Nc2nccnc2Cl)c1	1	5	4	13*	2
O=C(N[C@H](Cc1ccccc1)C(=O)N1CCN(Cc2ccccn2)CC1)[C@H]1O[C@@H](n2ccc(=O)[nH]c2=O)[C@H](O)[C@@H]1O	-1	3	-1	5	1
O=C(Cc1cccc(F)c1)Nc1ccc2c(c1)CCC2	-1	1	-1	4	0
Cc1nc2ccc(C(=O)Nc3ccc(N(C)C)cc3)cc2s1	-2	1	-4	-6	0
COC(=O)CCC(=O)c1oc2ccc(Br)cc2c1N	0	2	1	11*	3
Cc1cc(/C=C(\C#N)C(=O)NC2CC2)c(C)[nH]1	0	3	0	12*	3
CCc1ccc2nc(NC(=O)c3cc(C)on3)sc2c1	0	3	5	12*	-1
N#Cc1c(NC(=O)C2C3C=CC(C3)C2C(=O)O)sc2c1CCCCC2 (stereo not drawn)	-1	3	-1	-1	0
CC(C)(C)c1ccc(C(=O)CC(=O)c2cc(Cl)ccc2O)cc1	-1	-2	1	6	0
O=C(CCCN1C(=O)/C(=C\c2ccccc2)SC1=S)Nc1ccc(C(=O)O)cc1	-1	0	0	-1	0
Cn1c(=O)c(C(=O)NCCc2ccccc2)c(O)c2ccccc21	1.7*	-1	6.3*	1	-1
COc1ccc(NC(=O)N(C)C[C@@H]2OCc3cnnn3CCCC(=O)N([C@@H](C)CO)C[C@@H]2C)cc1	0	-4	0	2	0
COC(=O)c1c(NC(C)=O)sc(C(=O)Nc2ccccc2)c1C	-2	-3	0	7	2
O=C(C1CCCN(S(=O)(=O)c2cccc3ccccc23)C1)N1CCN(Cc2ccccc2)CC1 (stereo not drawn)	-2	-4	-1	0	-1
Cc1ccc(NC(=O)c2ccccc2)cc1C	-1	3	0	3	0
CC(=O)Nc1sc(N/N=C\c2ccccc2)nc1-c1cccs1	1.7*	-1	6.2*	10	0
COc1ccc(-n2c(SCC(=O)Nc3cc(C)on3)nc3c([nH]c4ccccc43)c2=O)cc1	1.1*	-2	3	4	3
Cc1ccc2nc3ccc(N4CCN(C)CC4)nn3c(=O)c2c1	-1	6	5.7*	8	4.3*
C/C(=N\NC(=O)c1cccc(F)c1)c1cccc(NC(=O)c2ccc(F)cc2)c1	0	4	3	4	1
On1c(-c2ccccc2)nc2ccc(Cl)cc21	-1	2	3	12*	3
C=CCn1cccc(C(=O)Nc2ccc(N(C)C)cc2)c1=O	0	2	-1	11*	1
